The list is not random: actives were taken first. Their share in the collection is about 2.4%.
SENP7 block: SENP7 protease inhibitors, primary screen, biochemical, luminescence, uHTS; Sentrin-specific protease 7 (Homo sapiens), Q9BQF6; recombinant SENP7, Z-RLRGG-aminoluciferin luminescence, 40 min; inhibition, % at 5 µM; 330,000 compounds, 1.5% hits; AID 434973, 2010;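 active means inhibition above about 50% at the single test dose, limit read from the data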;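 further: plate controls were DMSO with enzyme for no effect and no enzyme buffer wells for full effect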
SENP8 block-1: human SENP8 protease inhibitors, primary screen, biochemical, fluorescence, Nedd8 protein substrate, uHTS; recombinant SENP8; inhibition, % at 20 µM; 360,000 compounds, 0.64% hits; in the data active means inhibition mostly above about 40%, no sharp cut-off; inactive means mostly below about 27%
Target sequence (Q96LD8 whole entry, looked up): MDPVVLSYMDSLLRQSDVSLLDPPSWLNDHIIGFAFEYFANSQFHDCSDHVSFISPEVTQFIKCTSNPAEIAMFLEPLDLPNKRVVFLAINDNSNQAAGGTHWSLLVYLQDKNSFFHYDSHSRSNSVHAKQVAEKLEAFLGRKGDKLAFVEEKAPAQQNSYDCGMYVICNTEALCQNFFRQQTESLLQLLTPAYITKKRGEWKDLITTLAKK
SENP8 block-2: SENP8 protease inhibitors, primary screen, biochemical, luminescence; Sentrin-specific protease 8 (Homo sapiens), Q96LD8; purified SENP8, Z-RLRGG-aminoluciferin cleavage; inhibition, % at 10 µM; AID 2540, 2010; 330,000 compounds, 1.2% hits; in the data active means inhibition above about 50%
SENP6 inh: SENP6 protease inhibitors, primary screen, biochemical, luminescence, uHTS; Sentrin-specific protease 6 (Homo sapiens), Q9GZR1; Recombinant SENP6 catalytic domain, aminoluciferin luminescence; inhibition, % at 10 µM; 330,000 compounds, 1.8% hits; AID 2599, 2010;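 active means inhibition above about 50% at the single tested dose, limit read from the data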;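 further: plate controls were DMSO wells with enzyme for no effect and DMSO wells lacking enzyme for full effect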
Platelet DG rel: inhibitors of platelet dense granule secretion, primary screen, cell-based, MLPCN, human platelets. human platelet-rich plasma, SFLLRN dense granule ATP release, luminescence. inhibition, %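 (compounds screened at 7.5 µM in platelet-rich plasma)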. 300,000 compounds, 0.22% hits;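 active means mean replicate score, as percent of positive control, at or above 50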
SENP8 conf: SENP8 protease inhibitors, retest, confirmation, biochemical, luminescence, single concentration; shares compounds with SENP7 block; Recombinant SENP8, Z-RLRGG-aminoluciferin luminescence, 60 min; inhibition, % at 12.5 µM; 6,200 compounds, 40% hits;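 active means mean inhibition across replicates above about 50%, limit read from the data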
SENP6 conf: SENP6 protease inhibitors, confirmation, biochemical, luminescence, single concentration. shares compounds with SENP7 block. AID 488915, 2010. recombinant SENP6, Z-RLRGG-aminoluciferin luminescence. inhibition, % at 12.5 µM. 6,200 compounds, 58% hits
SENP7 conf: SENP7 protease inhibitors, retest, confirmation, biochemical, luminescence, single concentration; shares compounds with SENP7 block; recombinant SENP7, Z-RLRGG-aminoluciferin luminescence, 40 min; inhibition, % at 12.5 µM; 6,200 compounds, 69% hits
Casp3 SENP sel: caspase-3 protease inhibitors, confirmation, selectivity assay for SENP inhibitor project, biochemical, single concentration. shares compounds with SENP7 block. inhibition, % at 12.5 µM. purified caspase-3, Z-DEVD-aminoluciferin luminescence, 60 min. 6,200 compounds, 60% hits;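 active means mean inhibition above about 50%, limit read from the data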;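 further: plate controls were enzyme with DMSO for no effect and wells without caspase-3 for full effect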
Target sequence (P42574 28-227 limits assumed): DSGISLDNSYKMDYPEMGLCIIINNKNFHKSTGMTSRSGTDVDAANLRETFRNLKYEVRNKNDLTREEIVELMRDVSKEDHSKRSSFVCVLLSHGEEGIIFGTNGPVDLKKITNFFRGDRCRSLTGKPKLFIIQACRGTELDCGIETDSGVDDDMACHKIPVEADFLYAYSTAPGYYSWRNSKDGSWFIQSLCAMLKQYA
Luc interf: counter-screen for SENP inhibitors: luminescence interference; shares compounds with SENP7 block; Pre-incubated SENP8/Z-RLRGG-aminoluciferin, luciferase luminescence interference; inhibition, % at 12.5 µM; 6,200 compounds, 39% hits;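 active means mean inhibition above about 50% when retested at one dose, limit read from the data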;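 further: plate controls were DMSO wells with completed reaction for no effect and substrate without enzyme for full effect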
The depositor's hits bear a star; i = inactive; ? = inconclusive; · = no result given; ! = repeats disagree.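 How the source made its calls, unless noted: active means mean inhibition above about 50% in the one-dose retest (limit read from the data); inactive means the rest.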

SMILES	SENP7 block	SENP8 block-1	SENP8 block-2	SENP6 inh	Platelet DG rel	SENP8 conf	SENP6 conf	SENP7 conf	Casp3 SENP sel	Luc interf
O=C(Nc1ccccn1)c1cc2ccccc2o1	98*	8	95*	97*	?	52*	98*	101*	97*	96*
COc1cccc(C(=O)/C=C/Nc2cc(C)ccc2O)c1	101*	-15	84*	92*	13	5	92*	99*	72*	87*
COc1ccc(N2CCN(C(=O)C(=O)c3cc(OC)c(OC)c(OC)c3)CC2)cc1	·	13	·	·	·	·	·	·	·	·
CN=c1scc(-c2cccs2)n1/N=C/c1ccccc1O	95*	-40	94*	96*	12	50	94*	102*	94*	19
O=C(NC1CCSc2ccccc21)c1ccccc1Br (centres undefined)	-3	15	-5	10	-4	·	·	·	·	·
COc1nc(-c2ccccc2)ccc1-c1noc(-c2cccs2)n1	-4	-170	-30	-50	-3	·	·	·	·	·
Cc1ccnc(NC(=O)c2sc3ccccc3c2Cl)c1	89*	-2	57*	71*	24	42	37	16	55*	6
COc1cccc(N=Nc2ccc3ccccc3c2O)c1	100*	12	96*	89*	16	8	31	20	92*	0
COc1ccc(C(=O)Nc2ccccc2C(=O)Nc2ccccc2C(=O)O)cc1	-12	-15	-16	23	16	·	·	·	·	·
Cc1nc2cc(NC(=O)c3ccc(Br)s3)ccc2s1	70*	13	46	70*	12	22	51*	91*	48	0
O=C(O)c1ccc(/C=N/Nc2ncc(Cl)cc2Cl)cc1	13	-26	5	27	0	·	·	·	·	·
COc1ccc(Cl)cc1Nc1nc(-c2sc(NC(=O)c3ccccc3)nc2C)cs1	45	·	44	44	9	·	·	·	·	·
O=C(O)c1ccc(N/N=C/c2cccc(F)c2)cc1	84*	-64	97*	100*	32	100*	100*	104*	98*	99*
O=C(O)CN1C2=NCCCN2c2ccccc21	-8	11	-14	4	0	·	·	·	·	·
CC(=O)Nc1ccc(Nc2cc(N3CCOCC3)c3nonc3c2[N+](=O)[O-])cc1	9	15	-2	7	13	·	·	·	·	·
C[C@@H]1CN([C@H](C)CO)C(=O)CCCn2cc(nn2)CO[C@H]1CN(C)C(=O)Cc1ccccc1	·	4	·	·	·	·	·	·	·	·
Cc1ccc(C(=O)Nc2ccc3c(c2)OCCO3)c(Cl)c1	85*	10	78*	89*	10	81*	79*	94*	87*	82*
CC(C)c1ccc(C(=O)Nc2cccnc2)cc1	71*	28	36	73*	-2	62*	58*	88*	79*	32
Cc1ccc(C)c(C(=O)OCC(=O)Nc2cccc(S(=O)(=O)N3CCCCC3)c2)c1	-9	-4	-8	-14	·	·	·	·	·	·
O=C(/C=C/c1ccco1)Nc1ccc(N2CCCC2)cc1	68*	28	43	63*	4	39	32	57*	21	27
CC(C)NC(=O)c1ccc2c3n(nc2c1)-c1ccc(Cl)cc1CO3	-1	-46	54*	24	11	-2	26	62*	44	11
Cc1cccc(NC(=S)Nc2cccc3ccccc23)c1	46	-401	89*	91*	0	-6	-3	-8	6	7
O=C(NNC(=O)c1ccc2[nH]c(=O)c(=O)[nH]c2c1)c1cccc(Br)c1	-20	-144	-11	7	2	·	·	·	·	·
COc1cccc(C(C[N+](=O)[O-])c2c(C)[nH]n(-c3ccccc3)c2=O)c1 (centres undefined)	85*	73*	65*	83*	17	8	8	2	-3	-2
COc1ccc(/C=N/Nc2nccnc2Cl)cc1	97*	-106	95*	95*	82*	98*	99*	103*	99*	97*
SMILES	SENP7 block	SENP8 block-1	SENP8 block-2	SENP6 inh	Platelet DG rel	SENP8 conf	SENP6 conf	SENP7 conf	Casp3 SENP sel	Luc interf
O=C(NC1CCN(S(=O)(=O)c2ccccc2C(F)(F)F)CC1)c1ccco1	-6	7	-4	-8	-18	·	·	·	·	·
Cc1nc2ccc3nc(NC(=O)c4ccc5c(c4)OCCO5)sc3c2s1	5	-269	11	-40	-3	·	·	·	·	·
CC(C)c1ccc(Nc2ncccc2C(=O)O)cc1	98*	10	95*	95*	0	6	6	10	3	4
CC1Cc2cc(/C=C3/SC(=S)NC3=O)ccc2O1 (centres undefined)	2	22	67*	74*	-22	11	76*	84*	47	0
Cc1c(C)c2ccc(OC(C)C(=O)NC3CCN(Cc4ccccc4)CC3)cc2oc1=O (centres undefined)	9	-431	-7	-14	1	·	·	·	·	·
Cc1ccc(-n2c(C)cc(-c3csc(N)n3)c2C)cc1	2	4	0	8	-4	·	·	·	·	·
CC(=O)Nc1cccc(C(=O)OCC(=O)N(c2ccccc2)C2CCS(=O)(=O)C2)c1 (centres undefined)	3	8	3	7	·	·	·	·	·	·
CCOc1ccc(C(=O)NC(=S)NC2CCCC2)cc1[N+](=O)[O-]	4	16	3	-46	-12	·	·	·	·	·
COC(=O)[C@@]1(C)[C@H]2C(=O)N(Cc3ccccc3)C(=O)[C@H]2[C@H]2CN=C(SCC(=O)c3ccccc3)N21	9	19	·	·	·	·	·	·	·	·
Cc1ccc(C(=O)Nc2ncc(C)s2)s1	57*	-9	45	61*	-9	54*	55*	86*	80*	32
O=C(c1ccccc1)c1ccc2ccccc2c1	·	15	·	·	·	·	·	·	·	·
Cc1ccc(C)c(NC(=O)c2cc3ccccc3o2)c1	53*	11	26	40	5	52*	49	78*	58*	31

Assay outcomes: PubChem, several laboratories
